Screening data deposited in PubChem by National Center for Advancing Translational Sciences (NCATS).
BAZ2B block: qHTS Assay for Inhibitors of BAZ2B; AlphaScreen BAZ2B-H3K14Ac peptide displacement; Potency, µM (top dose mostly 114 µM), without a hit: top-dose activity change, negative = inhibition, actives largely listed as inhibitors; 4.4% of 360,000 active; note: % is set by controls: 0 for no effect and ±100 for the full control effect; nearly all actives have a fitted effect of over 60% in size
Target sequence (Q9UIF8 whole entry, looked up): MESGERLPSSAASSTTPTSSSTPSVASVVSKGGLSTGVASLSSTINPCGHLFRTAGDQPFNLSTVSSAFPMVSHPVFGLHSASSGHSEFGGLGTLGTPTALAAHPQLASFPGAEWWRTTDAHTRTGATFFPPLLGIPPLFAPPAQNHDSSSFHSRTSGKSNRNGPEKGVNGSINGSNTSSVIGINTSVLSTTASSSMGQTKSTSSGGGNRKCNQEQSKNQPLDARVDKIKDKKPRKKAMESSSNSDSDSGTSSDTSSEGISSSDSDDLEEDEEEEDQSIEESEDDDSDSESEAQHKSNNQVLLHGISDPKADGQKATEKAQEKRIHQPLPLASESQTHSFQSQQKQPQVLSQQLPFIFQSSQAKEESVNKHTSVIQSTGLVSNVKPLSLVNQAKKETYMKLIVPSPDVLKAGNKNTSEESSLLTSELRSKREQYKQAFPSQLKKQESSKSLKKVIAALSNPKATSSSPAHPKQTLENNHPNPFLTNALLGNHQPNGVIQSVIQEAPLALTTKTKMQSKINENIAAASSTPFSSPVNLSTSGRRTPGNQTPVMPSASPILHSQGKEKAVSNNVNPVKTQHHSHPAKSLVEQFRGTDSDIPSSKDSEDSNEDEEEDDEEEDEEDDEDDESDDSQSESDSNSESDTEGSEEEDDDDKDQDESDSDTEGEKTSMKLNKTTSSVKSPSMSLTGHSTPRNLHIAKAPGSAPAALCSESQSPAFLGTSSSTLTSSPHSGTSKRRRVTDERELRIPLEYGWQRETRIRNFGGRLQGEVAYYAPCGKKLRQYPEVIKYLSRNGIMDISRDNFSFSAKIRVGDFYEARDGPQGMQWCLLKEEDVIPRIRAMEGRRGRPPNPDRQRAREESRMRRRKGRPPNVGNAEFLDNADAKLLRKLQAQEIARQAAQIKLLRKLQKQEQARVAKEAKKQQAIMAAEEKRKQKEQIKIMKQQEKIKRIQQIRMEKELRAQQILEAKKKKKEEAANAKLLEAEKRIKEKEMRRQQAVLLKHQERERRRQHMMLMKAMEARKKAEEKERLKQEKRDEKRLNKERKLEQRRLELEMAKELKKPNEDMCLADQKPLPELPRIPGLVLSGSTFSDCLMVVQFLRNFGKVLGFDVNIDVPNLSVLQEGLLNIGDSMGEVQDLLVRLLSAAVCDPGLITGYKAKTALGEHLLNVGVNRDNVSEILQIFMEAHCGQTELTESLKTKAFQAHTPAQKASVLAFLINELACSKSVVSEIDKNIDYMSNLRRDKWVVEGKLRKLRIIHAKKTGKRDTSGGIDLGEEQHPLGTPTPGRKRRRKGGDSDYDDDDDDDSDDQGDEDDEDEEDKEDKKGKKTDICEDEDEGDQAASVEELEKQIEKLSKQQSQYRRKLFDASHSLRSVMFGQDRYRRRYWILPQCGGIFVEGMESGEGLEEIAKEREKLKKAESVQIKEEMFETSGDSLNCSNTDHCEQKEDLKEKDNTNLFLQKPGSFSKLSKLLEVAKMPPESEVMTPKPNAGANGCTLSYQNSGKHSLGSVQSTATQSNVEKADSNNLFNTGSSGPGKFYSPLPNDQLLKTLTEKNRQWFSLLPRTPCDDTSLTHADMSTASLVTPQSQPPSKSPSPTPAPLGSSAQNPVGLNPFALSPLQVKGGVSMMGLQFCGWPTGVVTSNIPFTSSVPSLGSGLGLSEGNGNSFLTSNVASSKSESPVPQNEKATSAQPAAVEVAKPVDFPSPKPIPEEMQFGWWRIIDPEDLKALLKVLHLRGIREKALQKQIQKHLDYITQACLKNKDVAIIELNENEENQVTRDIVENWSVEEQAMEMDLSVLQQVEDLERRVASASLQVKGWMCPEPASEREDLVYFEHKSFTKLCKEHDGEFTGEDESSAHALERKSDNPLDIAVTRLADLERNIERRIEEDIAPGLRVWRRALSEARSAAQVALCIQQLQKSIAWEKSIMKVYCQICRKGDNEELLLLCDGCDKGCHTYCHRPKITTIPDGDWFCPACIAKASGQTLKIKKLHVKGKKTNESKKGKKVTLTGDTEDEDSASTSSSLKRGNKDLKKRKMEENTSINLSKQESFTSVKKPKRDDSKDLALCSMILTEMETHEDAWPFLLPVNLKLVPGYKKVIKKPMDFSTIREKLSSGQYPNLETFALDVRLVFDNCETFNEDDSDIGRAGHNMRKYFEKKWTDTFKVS
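In this displacement format the biotinylated H3(5-23) peptide acetylated at Lys14 serves as ligand at 50 nM, with BAZ2B at 50 nM in PBS pH 7.4 containing 0.01% Tween-20. Donor and acceptor beads are 10 ug/mL final.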
Sfp PPTase inh: qHTS Assay for Inhibitors of Bacillus subtilis Sfp phosphopantetheinyl transferase (PPTase); 4'-phosphopantetheinyl transferase ffp (Bacillus subtilis), Q9F4F7; Biochemical Sfp PPTase activity, qHTS; Potency, µM, for the others: largest response in the series, negative = inhibition, usual class: inhibitors; 3.5% of 310,000 active; AID 1490, 2009;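 note: the enzyme is Sfp with the accession as filed and its product quenches rhodamine fluorescence; 0% = enzyme reaction without inhibitor and -100% = no enzyme wells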
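Fluorescence-quenching assay with 15 nM Sfp, 5 uM rhodamine-CoA and 12.5 uM BHQ-2-labelled ybbR peptide in pH 7.6 Hepes/MgCl2 buffer. Enzyme was pre-incubated with compound for 15 min at room temperature. Rate was taken from the 30-min fluorescence change (525/598 nm).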
G9a inh: qHTS Assay for Inhibitors of Histone Lysine Methyltransferase G9a; Histone-lysine N-methyltransferase EHMT2 (Homo sapiens), Q96KQ7; G9a H3K9 monomethylation, AlphaScreen, 2 h; Potency, µM (series often up to 102 µM), for inactives: top-dose activity, negative = inhibition, hits mostly inhibitors; AID 504332, 2011; 8.8% of 350,000 active; note: % is set by controls: 0 for no effect and ±100 for the full control effect; nearly all actives have a fitted effect of over 75% in size
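Compounds were preincubated with 20 nM G9a for 15 min, after which biotinylated H3K9 peptide (500 nM) and SAM (20 uM) started a 2 h room-temperature reaction. Monomethylated product was quantified by antibody-based AlphaScreen chemiluminescence.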
HP1b binding inh: HTS for Inhibitors of HP1-beta Chromodomain Interactions with Methylated Histone Tails. Chromobox protein homolog 1 (Homo sapiens), P83916. AlphaScreen HP1-beta / biotin-H3K9me3 peptide binding. Potency, µM (highest dose often 114 µM), for inactives: top-dose activity change, negative = inhibition, usual class: inhibitors. 0.56% of 390,000 active. AID 540317, 2011; note: nearly all actives have a fitted effect of over 70% in size
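HP1-beta protein (50 nM final) preincubated 30 min at room temperature with biotinylated H3(1-18)K9me3 peptide (50 nM) in PBS pH 7.4, 0.01% Tween-20, then compound added for 30 min. AlphaScreen streptavidin donor/nickel chelate acceptor beads (10 ug/mL final), 30 min dark, luminescence read.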
JMJD2A Tudor inh: qHTS Assay for Inhibitors of JMJD2A-Tudor Domain. Lysine-specific demethylase 4A (Homo sapiens), O75164. Potency, µM (titrated, usually from 114 µM), without a hit: at the top dose activity change, negative = inhibition, actives largely listed as inhibitors. AlphaScreen JMJD2A-Tudor / H3K4me3 peptide binding. AID 504339, 2011. 4.4% of 390,000 active; note: % is set by controls: 0 for no effect and ±100 for the full control effect; nearly all actives have a fitted effect of over 50% in size
The depositor's hits bear a star; ? = inconclusive; / = no result shown; [ ] = another dose, or the depositor's remark. Most compounds without a hit are left out; they make up all but 12% or so of the library. Calls come from the whole dose curve; as a rule, active = well fitted curve in the direction sought with a large enough effect; inconclusive = small, poorly fitted or top-dose-only effect, or another doubt; inactive = no such curve, though single readings can be large; an effect the other way counts as inactive or inconclusive. Potency is the fitted concentration of half-maximal effect.

SMILES	BAZ2B block	Sfp PPTase inh	G9a inh	HP1b binding inh	JMJD2A Tudor inh
CCOC(=O)C1=C(C)Nc2nnnn2C1c1ccccc1Cl (configuration not stated)	14%	-7%	-4%[59 µM]	5%	-9%
Cc1ccc(C2C=C(c3ccccc3)Nc3nc(NS(=O)(=O)c4ccccc4)nn32)cc1 (configuration not stated)	2%	/	14µM*	48%	-8%
COc1cccc(N2CC(C(=O)Nc3nnc(SCc4cccnc4)s3)CC2=O)c1 (configuration not stated)	-33%	-1%	?	1%	-19%
COC(=O)c1ccc(NC(CC(C)C)C(=O)OC)c([N+](=O)[O-])c1 (configuration not stated)	?	4%	40µM*	-13%	?
CCC1(c2ccccc2)NC(=O)N(CC(=O)N(C)CC(=O)Nc2ccc(F)c(F)c2F)C1=O (configuration not stated)	-4%	/	3%[0.501 µM]	3%	-8%
CC(c1ccccc1)C1C(C#N)=C(N)OC2=C1C(=O)CCC2 (configuration not stated)	10%	1%	/	27%	8%
Cc1sc2nc(-c3cccnc3)[nH]c(=O)c2c1-c1ccccc1	/	45µM*	11µM*	-12%	-17%
Cc1cc(C)cc(Nc2nc3ccccc3c(=O)[nH]2)c1	-2%	0%	-3%	24%	1%
Cn1cnnc1SCC(=O)Nc1sc2c(c1C#N)CCCCC2	-29%	50µM*	13µM*	-18%	-36%
CC1CCN(c2[nH]c(=S)c(C#N)c3c2CCCC3)CC1	8%	32µM*	32µM*	32%	-6%
Cc1nnsc1C(=O)NNc1c(Cl)cccc1Cl	4%	-1%	8.9µM*	33%	-8%
Cc1ccc2[nH]c(O)c(N=O)c2c1	2%	8%	-38%	22%	-6%
CN(C)/N=C/c1ccc(/C=N/NC(N)=S)o1	/	45µM*	?	17%	-21%
Cc1ccc(C(=O)NCCCNC(=O)c2ccco2)cc1C	4%	3%	14%	16%	-3%
CC(=O)Nc1cccc(C(=O)N/N=C/c2cccnc2)c1	-3%	16%	41%	-11%	45µM*
C/C=C/c1ccc(OCCOCCNCc2ccccc2)c(OC)c1	50µM*	-13%	7.9µM*	-12%	28µM*
Nc1nc(CN2CCN(Cc3ccc4c(c3)OCO4)CC2)nc(Nc2ccccc2)n1	?	-1%	18%[12.7 µM]	7%	?
COC(=O)[C@@H]1C[C@H]1[C@@H](NC(C)=O)c1ccccc1	/	-15%	/	/	/
Cc1nnc2sc(-c3ccncc3)nn12	-30%	-3%	11%[59 µM]	35%	-12%
O=C(NCCN1CCc2ccccc2C1)C1CC(=O)N(C2CCCC2)C1 (configuration not stated)	?	6%	-36%[0.0925 µM]	14%	89µM*
COc1ccc2c(c1)C(C)=CC(C)(C)N2S(=O)(=O)c1ccc(C)cc1	-20%	0%	87%	9%	-13%[57.1 µM]
CCCCn1nnc(NC(=S)NC(=O)c2cccs2)n1	-3%	?	10µM*	-27%	?
Oc1ccc(CNc2ccc(F)cc2)c2cccnc12	25µM*	8%	1.6µM*	-25%	56µM*
COC(=O)c1ccc(-c2ccc(C(c3c(C)[nH][nH]c3=O)c3c(C)[nH][nH]c3=O)o2)cc1	8.9µM*	50µM*	1.4µM*	-26%	32µM*
COc1cc(Br)c(-c2sc(Nc3ccccc3)n[n+]2-c2ccc(F)cc2)cc1OC	?	-21%	?	-5%	79µM*
COC(=O)c1cc(C)nc2c1c(=O)nc(SCc1cccc(C(F)(F)F)c1)n2C1CC1	2%	/	-12%[59 µM]	11%[57 µM]	-10%
CC1=C(C(=O)O)N2C(=O)C(NC(=O)c3nn(C)c(C)c3Cl)C2SC1 (configuration not stated)	-4%	11µM*	8.9µM*	31%	?
COc1ccc(OC)c(-n2c(=S)[nH]c3c(sc(=S)n3-c3ccccc3C)c2=O)c1	?	-5%	31%[59 µM]	-22%	89µM*
Cc1ccccc1S(=O)(=O)N1CCN(S(=O)(=O)c2ccc3c(c2)OCCO3)CC1	/	/	/	/	-8%
